Bioassay records from PubChem BioAssay.
Only some compounds are listed: those with a hit (about 0.85% of all), similar ones and a draw of the others.
TSHR antag = antagonists of human thyroid stimulating hormone receptor; activity change, negative = inhibition, % at 11.5 µM; P16473; AID 504810; TSHR-expressing cells, TSH-stimulated cAMP HTRF, 2 h; active compounds read low; 330,000 compounds, 0.2% hits;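 active = activity change below a set negative limit, meaning inhibition stronger than a set level, cut at about -70% in these data; inconclusive = activity change between two set negative limits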; note: % is set by controls: 0 for no effect and ±100 for the full control effect
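Inhibition of cAMP made by TSHR-expressing cells under TSH stimulation (4nM final, EC80; 2 h, 37 deg C) is quantified with a one-step lysis HTRF kit, anti-cAMP cryptate versus cAMP-d2.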
Six1-Eya2 blk = blocks human Six1 binding to Eya2; Q15475+O00167; AlphaScreen GST-Six1/His-Eya2 binding, biochemical; active compounds read low; activity change, % (no concentration beside the values); 360,000 compounds, 0.56% hits; AID 651725; note: % is set by controls: 0 for no effect and ±100 for the full control effect
Target sequence (O00167 whole entry, looked up): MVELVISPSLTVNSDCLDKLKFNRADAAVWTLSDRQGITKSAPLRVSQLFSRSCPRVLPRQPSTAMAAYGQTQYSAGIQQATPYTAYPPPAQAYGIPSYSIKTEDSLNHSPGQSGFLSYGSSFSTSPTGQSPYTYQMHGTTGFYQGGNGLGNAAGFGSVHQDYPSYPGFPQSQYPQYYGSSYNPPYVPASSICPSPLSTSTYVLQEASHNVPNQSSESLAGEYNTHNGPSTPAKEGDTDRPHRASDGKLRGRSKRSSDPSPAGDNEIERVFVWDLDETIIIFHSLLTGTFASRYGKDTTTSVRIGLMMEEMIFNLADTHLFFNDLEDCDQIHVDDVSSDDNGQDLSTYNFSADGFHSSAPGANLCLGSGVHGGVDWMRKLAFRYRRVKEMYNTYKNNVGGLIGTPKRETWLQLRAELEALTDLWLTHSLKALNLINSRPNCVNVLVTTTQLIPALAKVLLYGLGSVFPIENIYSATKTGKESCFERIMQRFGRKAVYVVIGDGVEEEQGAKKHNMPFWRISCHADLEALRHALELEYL
Target sequence (Q15475 whole entry, looked up): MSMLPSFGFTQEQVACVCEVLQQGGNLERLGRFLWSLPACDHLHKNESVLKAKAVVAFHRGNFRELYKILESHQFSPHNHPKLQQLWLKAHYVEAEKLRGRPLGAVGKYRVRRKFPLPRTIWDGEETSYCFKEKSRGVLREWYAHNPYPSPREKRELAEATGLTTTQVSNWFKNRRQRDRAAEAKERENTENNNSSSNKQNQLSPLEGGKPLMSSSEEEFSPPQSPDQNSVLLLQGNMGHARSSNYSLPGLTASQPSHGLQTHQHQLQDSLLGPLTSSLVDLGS
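AlphaScreen with GST-Six1 and His-Eya2 (5X mix: 250 nM and 500 nM), glutathione donor and nickel acceptor beads; buffer 50 mM Tris pH 8.0, 300 mM NaCl, 1 mM TCEP; 1 h at 37 C in the dark.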
S-ASM inh = inhibitors of human secretory acid sphingomyelinase | placental ASM, HMU-PC fluorogenic substrate, 60 min | Potency, µM (top dose mostly 57.5 µM), for inactives: at the top dose activity change, negative = inhibition, hits mostly inhibitors | P17405 | AID 504937 | 340,000 compounds, 0.006% hits; active = well fitted inhibition curve with a large enough effect; inconclusive = small, poorly fitted or top-dose-only effect; inactive = no such curve, though single readings can be large or run the other way; note: potency is the fitted concentration of half-maximal effect
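Human placenta-derived ASM preincubated with compound 10 min at room temperature, then reacted with 9 uM (final) fluorogenic HMU-PC substrate for 60 min at 37 C. Stop solution raises pH to 10; fluorescence read at Ex 386/Em 447 nm.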
CtBP-E1A inh = blocks the CtBP interaction with E1A. AlphaScreen GST-E1A/His-CtBP binding, 1536-well; active compounds read low. activity change, % (test concentration not listed). 340,000 compounds, 0.49% hits. AID 651724; note: % is set by controls: 0 for no effect and ±100 for the full control effect
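GST-E1A and His-tagged CtBP (125 nM each as 5X stock) were preincubated with pin-transferred compound for 2 h at 37 °C in the dark, then glutathione donor and nickel acceptor beads were added for 1 h before AlphaScreen reading.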
BCR signal inh = chronic active BCR signaling inhibition | ABC-DLBCL IkBa-CBG/CBR reporter, luminescence ratio, 4 h | Potency, µM (doses to about 46.1 µM), for the others: top-dose activity change, negative = inhibition, usual class: inhibitors | 340,000 compounds, 0.05% hits; active = well fitted inhibition curve with a large enough effect in the signal ratio, with a control signal flat, not every such curve was filed as active; inconclusive = small, poorly fitted or top-dose-only effect, or effect the other way, or a change in a side signal; the % refers to the signal ratio;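 note: potency is the fitted concentration of half-maximal effect; plate controls were basal doxycycline-induced cells for no effect and cells given 10 µM MG132 for full effect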
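Doxycycline induced both beetle luciferases in TMD8 lymphoma cells; IKK-driven degradation limits the IkappaBalpha-fused green signal, while red luminescence normalises for cell number and nonspecific effects. Compounds tested up to 46 uM, 4 hrs.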
The depositor's hits bear a star; i = inactive; u = inconclusive; x = no result given. Cut-off read from the data, not from the text of the source, unless noted: active = activity change below about -65%; inconclusive = mostly about -30% to -63%; inactive = weaker than that.

SMILES	TSHR antag	Six1-Eya2 blk	S-ASM inh	CtBP-E1A inh	BCR signal inh
Oc1ccc(CNc2ccccc2F)c2cccnc12	14	-91*	-2%	-94*	u
CC(NC(=O)Cn1ncc(Cl)c(Cl)c1=O)C12CC3CC(CC(C3)C1)C2 (stereo not drawn)	-100*	2	-1%	22	u
Cc1ccccc1CNC(=O)C(=O)NCC(c1cccs1)S(=O)(=O)c1ccc(Cl)cc1 (stereo not drawn)	x	x	x	x	-19%
O=C1NC(=O)/C(=C/c2ccc3c(c2)OC(F)(F)O3)S1	-44	x	x	x	x
O=C(/C=C/c1ccco1)Oc1cc(Br)cc(/C=N/NC(=O)c2ccccc2O)c1	-33	-88*	58%	-92*	u
O=c1nc(N/N=C/c2c[nH]c3ccccc23)cn[nH]1	3	-78*	-2%	-86*	-18%
CN1CCN(C2=CC3=CC(=C(C#N)C#N)CCC3CC2)CC1 (stereo not drawn)	-93*	6	17%	-5	u
CC1CCCN(S(=O)(=O)c2csc(C(N)=O)c2)C1 (stereo not drawn)	-140*	-4	5%	x	-13%
CCN(CC)CCN(C(=O)CN1C(=O)c2ccccc2C1=O)c1nc2cc3c(cc2s1)OCO3	-10	-10	-4%	-83*	-1%
O=C(O)c1cc2cc(Cl)cc(Cl)c2oc1=O	11	u	-2%	-74*	u
CCN(CC)S(=O)(=O)c1ccc2c(c1)N(CC(=O)NCCCN1CC(C)CC(C)C1)C(=O)CO2 (stereo not drawn)	2	1	4%	2	0%
C=CCn1c(N/N=C/c2ccc(O)cc2)nc2ccccc2c1=O	-1	-2	-9%	-2	u
COc1cccc2c(=O)cc(C)n(CC(=O)Nc3ccc(C)c(C)c3)c12	-17	-94*	-5%	-70*	4%
COc1cc2[nH]c(=O)n(CCC(=O)NCCC(C)C)c(=O)c2cc1OC	-4	-3	5%	0	19%
COc1ccc2[nH]c3c(NCCC4=CCCCC4)ncnc3c2c1	-73*	-21	-21%	0	u
O=c1c2ccccc2nc(COc2ccccc2)n1/N=C/c1cc([N+](=O)[O-])ccc1O	-30	-89*	u	-5	u
COc1ccc(-n2nnnc2SCC(=O)NC2CCCC2)cc1OC	-92*	0	-1%	5	1%
CCN1CCN(C2=C(NS(=O)(=O)c3ccc(C)cc3)C(=O)c3ccccc3C2=O)CC1	-79*	-18	1%	-16	-1%
Cc1c(C#N)c(O)[nH]c(=O)c1N=Nc1ccc(Br)cc1C(=O)O	2	-71*	-10%	-89*	u
Cn1nnc2c(N3CCN(c4ccccc4Cl)CC3)ncnc21	x	x	x	x	-1%
COc1cc(C(=O)Oc2c(CN3CCOCC3)cc(Cl)c3cccnc23)cc(OC)c1OC	1	-92*	0%	-92*	-2%
COc1ccccc1CNC(=O)CN1N=C(c2ccccc2)CCC1=O	x	x	x	x	0%
COc1ccccc1NC(=O)c1ccccc1NC(=O)c1ccccn1	x	-3	0%	-8	u
COc1ccc(OC)c(CNC(=O)c2cnc3c(C)cccn3c2=O)c1	x	x	x	x	-11%
CCOc1ccc(-c2nnc(SCC(=O)NCc3ccccc3)nc2-c2ccc(OCC)c(OC)c2)cc1OC	x	x	x	x	-15%
SMILES	TSHR antag	Six1-Eya2 blk	S-ASM inh	CtBP-E1A inh	BCR signal inh
CC(Oc1ccccc1)C(=O)Nc1nc(-c2ccncc2)cs1 (stereo not drawn)	-2	11	3%	-6	8%
CCN(CC)c1ccc(/C=N/Nc2nc(C)cc(=O)[nH]2)c(O)c1	-17	-92*	55%	-98*	-3%
COc1ccc(N(CC(=O)Nc2ccccc2C)S(=O)(=O)c2c(C)[nH]c(=O)[nH]c2=O)cc1	13	-3	5%	-4	11%
O=C(NC(Nc1nc2ccc([N+](=O)[O-])cc2s1)(C(F)(F)F)C(F)(F)F)c1ccccc1Cl	-83*	-7	-10%	-2	u
COc1cc(C(=O)NC2(C(F)(F)F)C(=O)NC(C)=C2C#N)cc(OC)c1OC (stereo not drawn)	x	x	x	x	-6%
Cc1nc2ccc(NC(=O)c3cc([N+](=O)[O-])cc([N+](=O)[O-])c3Cl)cc2s1	-76*	-23	-1%	-4	u
COc1cc(OC)c(OC)cc1/C=N/N(C)c1ccccc1	-20	-66*	-13%	u	u
Cc1ncc(COCc2ccccc2)c(CO)c1OCc1ccccc1	x	-4	-2%	14	x
Cc1cccc(CNc2ncnc3ccc(-c4cccc(Cl)c4)cc23)c1	2	x	x	x	-25%
CCOc1ccc(NC(=O)CSc2nnc(-c3ccc(C)cc3)c(-c3ccc(C)cc3)n2)cc1	x	x	x	x	7%
COc1ccccc1N1CCN(C(=O)CCCN2C(=O)c3cccc4cccc(c34)C2=O)CC1	-72*	u	-5%	u	12%
Cc1cc(C(=O)N/N=C/c2cc(Br)cc([N+](=O)[O-])c2O)c2ccccc2n1	-11	-87*	-5%	-94*	1%
COc1ccc(CCNC(=O)COc2ncnc3cc([N+](=O)[O-])ccc23)cc1	1	-4	-1%	-17	1%
CCOC(=O)c1c(S(=O)(=O)N2CCCC(C(=O)NCc3ccccc3OC)C2)c(C)n(C)c1C (stereo not drawn)	x	x	x	x	7%
O=C(Cc1ccc(-n2c(=O)c3ccccc3n(Cc3ccccc3Cl)c2=O)cc1)NCC1CCCO1 (stereo not drawn)	27	5	1%	x	2.8µM*
O=C(O)c1cc(N2C(=O)C=CC2=O)cc(N2C(=O)C=CC2=O)c1	x	-74*	3%	-11	x
COc1ccc(-n2c(/C=C/c3ccccc3F)nc3cc(OC)c(OC)cc3c2=O)cc1Cl	x	x	x	x	8%
COc1ccc(CC(N)c2csc(Nc3ccc(C(C)=O)cc3)n2)cc1 (stereo not drawn)	x	-25	x	-12	x
COc1ccc(C(N)c2csc(Nc3ncccn3)n2)cc1 (stereo not drawn)	x	-85*	x	-83*	x
CCOc1ccc(/C=C/C(=O)c2cc(Br)ccc(=O)c2O)cc1	u	-20	-4%	10	u
O=C(/C=C\c1ccccc1OC(=O)c1ccccc1F)c1cc2ccccc2o1	-6	-12	-2%	-21	13µM*
COc1ccc(CCNc2ccc([N+](=O)[O-])cn2)cc1	11	-5	-6%	-29	4%
CCC1Oc2ccc(C)cc2N(CC(=O)NCc2ccc(F)cc2)C1=O (stereo not drawn)	x	x	x	x	-4%
NC(c1csc(Nc2cc(NCCCO)ncn2)n1)c1ccccc1Cl (stereo not drawn)	x	-89*	x	-89*	x
O=C(CCCN1C(=O)/C(=C/c2ccccc2Cl)SC1=S)Nc1cccnc1	-72*	-25	-16%	0	u
O=C(O)c1ccccc1-c1ccccc1C(=O)Nc1ccc2c(c1)[nH]c(=O)c1ccccc12	-3	-72*	19%	-1	u
CCOc1ccc2nc3cc(N=Nc4ccc(N)nc4N)ccc3c(N)c2c1	x	u	16%	-76*	x
